# From PubChem BioAssay (NCATS)
# Results filed as inconclusive are left out. Calls of active or inactive are those of the source. Calls follow the shape of the dose curve; as a rule, active = well fitted curve in the direction sought with a large enough effect; inconclusive = small, poorly fitted or top-dose-only effect, or another doubt; inactive = no such curve, though single readings can be large; an effect the other way counts as inactive or inconclusive.
# Biological target: Calcium and integrin-binding protein 1 (Homo sapiens) (UniProt Q99828)
# Sequence (Q99828 whole entry, looked up): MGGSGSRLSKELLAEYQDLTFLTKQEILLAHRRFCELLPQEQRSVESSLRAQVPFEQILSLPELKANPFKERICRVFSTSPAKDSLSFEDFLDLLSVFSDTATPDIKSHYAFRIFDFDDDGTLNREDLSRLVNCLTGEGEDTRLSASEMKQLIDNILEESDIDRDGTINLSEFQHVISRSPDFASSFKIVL
# Assay: Primary qHTS for Identification of Calcium Integrin Binding Protein 1 (CIB1) Competitor (AID 1508620);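 also: GST tagged CIB1 binding a fluorescein labelled alphaIIb integrin peptide tracer; top concentration of the series differs between compounds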
# Details: CIB1-GST / FITC-alphaIIb peptide fluorescence polarization; series mostly up to 57.7 µM; activity change, negative = inhibition: at the top concentration
# Procedure, shortened: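 CIB1-GST (1 uM final) and compound incubated 15 min at room temperature before adding FITC-alphaIIb peptide tracer (100 nM final). Competition for binding read by fluorescence polarization (ex 480, em 540) after another 15 min at room temperature.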
# % is scaled to controls: 0 for no effect and ±100 for the full control effect.
SMILES,Potency,"activity change, negative = inhibition"
COc1ccc(-c2cc3nccn3c(Nc3ncccc3C(N)=O)n2)cc1OC,inactive,–
C[C@H](c1ccc(F)cc1CCCC(=O)O)N(c1cc(F)ccc1F)S(=O)(=O)c1ccc(Cl)cc1,inactive,–
CC[C@H]1OC(=O)[C@H](C)[C@@H](O[C@H]2C[C@@](C)(OC)[C@@H](O)[C@H](C)O2)[C@H](C)[C@@H](O[C@@H]2O[C@H](C)C[C@H](N(C)C)[C@H]2O)[C@](C)(O)C[C@H](C)C(=NOCOCCOC)[C@H](C)[C@@H](O)[C@]1(C)O,–,-0.41% (inactive)
CC[C@H](C)n1cc(C)c2c(C(=O)NCc3c(C)cc(C)[nH]c3=O)cc(-c3ccc(N4CCNCC4)nc3)cc21,–,-0.636% (inactive)
O=C(O)Cc1cccc(OCCCN(Cc2cccc(C(F)(F)F)c2Cl)CC(c2ccccc2)c2ccccc2)c1,–,-3.15% (inactive)
COc1cc2c(cc1OC)[C@@H]1Cc3ccc(OC)c(OC)c3CN1CC2,–,-5.47% (inactive)
Cc1nn(Cc2ccccc2Cl)c(C)c1CN(C)CC(O)COc1ccc(Cl)cc1 (configuration not stated),–,-1.22% (inactive)
CCN(CCO)CCCOc1ccc2c(Nc3cc(CC(=O)Nc4cccc(F)c4)[nH]n3)ncnc2c1,inactive,–
CCNC(=O)c1noc(-c2cc(C(C)C)c(O)cc2O)c1-c1ccc(CN2CCOCC2)cc1,inactive,–
CNC1CCC(N(Cc2cccc(-c3ccncc3)c2)C(=O)c2sc3ccccc3c2Cl)CC1 (configuration not stated),inactive,–
COc1cc([C@@H]2c3cc4c(cc3[C@@H](O[C@@H]3O[C@@H]5CO[C@@H](C)O[C@@H]5[C@H](O)[C@@H]3O)[C@H]3COC(=O)[C@H]23)OCO4)cc(OC)c1O,–,-0.147% (inactive)
CC1(C)C(N(O)C(=O)Nc2ccc(Cl)cc2)N(c2ccc(Cl)cc2)C(=O)N1CC(=O)NN=CC=Cc1ccc([N+](=O)[O-])o1 (configuration not stated),–,-18% (inactive)
O=C1CCCC(=O)C1C(=O)c1ccc(C(F)(F)F)cc1[N+](=O)[O-],–,-7.55% (inactive)
Cc1cc(-c2ncc(CC(=O)Nc3ccc(-c4cnccn4)cn3)cc2C)ccn1,inactive,–
OC1CCC(Nc2ncc3nc(Nc4c(F)cc(F)cc4F)n([C@@H]4CCOC4)c3n2)CC1 (some centres not stated),–,-3.74% (inactive)
COc1c(C)c2c(c(O)c1CC=C(C)CCC(=O)OCCN1CCOCC1)C(=O)OC2,–,2.68% (inactive)
CC(=O)O[C@]1(C(C)=O)CC[C@H]2[C@@H]3C=C(Cl)C4=CC(=O)[C@@H]5C[C@H]5[C@]4(C)[C@@H]3CC[C@@]21C,–,-1.05% (inactive)
O=C(O)c1ccc(O)c2ncc(N3CCOCC3)cc12,inactive,–

SMILES,Potency,"activity change, negative = inhibition"
O=C1CN2Cc3c(ccc(Cl)c3Cl)N=C2N1,–,3.99% (inactive)
CCc1cc(-c2n[nH]c(C)c2-c2ccc3c(c2)OCCO3)c(O)cc1O,–,-0.646% (inactive)
COc1ccc2ccc(=O)oc2c1CC=C(C)C,–,-5.29% (inactive)
O=C(O)C1=CO[C@@H](O[C@@H]2O[C@H](CO)[C@H](O)[C@H](O)[C@H]2O)[C@@H]2C(CO)=CC[C@H]12,–,-2.51% (inactive)
COc1cc2c(cc1Cc1cccc(Cl)c1F)c(=O)c(C(=O)O)cn2[C@H](CO)C(C)C,–,-7.04% (inactive)
OC(c1cc(C(F)(F)F)nc2c(C(F)(F)F)cccc12)C1CCCCN1 (configuration not stated),–,0.56% (inactive)
Cn1cnc(-c2cc3nccc(Oc4ccc(NC(=S)NC(=O)Cc5ccccc5)cc4F)c3s2)c1,inactive,–
Cc1ccc(C(=O)N(CCCN)[C@@H](c2nc3cc(Cl)ccc3c(=O)n2Cc2ccccc2)C(C)C)cc1,–,-4.97% (inactive)
O=S(=O)(NCCNCC=Cc1ccc(Br)cc1)c1cccc2cnccc12,–,3.72% (inactive)
COc1cc2c(cc1OC)CC(=O)N(CCCN(C)C[C@H]1Cc3cc(OC)c(OC)cc31)CC2,–,-6.59% (inactive)
C[C@@]1(c2cc(-c3cncnc3)c(F)cc2F)CCSC(N)=N1,inactive,–
Cc1ccc(C2=Nc3ccc(Cl)cc3OC2)cc1,–,-11.2% (inactive)
COC(=O)[C@H](c1ccccc1Cl)N1CCc2sccc2C1,–,0.901% (inactive)
CCC(C)SSc1ncc[nH]1 (configuration not stated),–,-13.5% (inactive)
COc1ccc(-c2oc3c(CC=C(C)C)c(O)cc(O)c3c(=O)c2O)cc1,–,5.5% (inactive)
CN1C(=O)C(Cc2c[nH]c3ccccc23)NC1=S (configuration not stated),inactive,–
O=c1[nH]c(=O)n([C@H]2C[C@@H](O)[C@@H](CO)O2)cc1I,–,6.4% (inactive)
Oc1ccc(C=Cc2cc(O)cc(O)c2)cc1,–,-14% (inactive)

# Test system: not listed separately
# Assay: Primary qHTS for small molecule stabilizers of the endoplasmic reticulum resident proteome: Secreted ER Calcium Modulated Protein (SERCaMP) assay (AID 1508630)
# Details: SH-SY5Y GLuc-SERCaMP (Gaussia luciferase released on ER calcium loss) secretion, thapsigargin, luminescence; series mostly up to 38.4 µM; activity change, negative = inhibition: at the top concentration
# Procedure, shortened: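 GLuc-SERCaMP-expressing SH-SY5Y cells, pretreated 16 h with compound, are challenged with thapsigargin to empty ER calcium stores; after 4 h, coelenterazine is added directly to the medium and luminescence is imaged.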
SMILES,"activity change, negative = inhibition",Potency
COc1ccc(-c2cc3nccn3c(Nc3ncccc3C(N)=O)n2)cc1OC,-14.8% (inactive),–
C[C@H](c1ccc(F)cc1CCCC(=O)O)N(c1cc(F)ccc1F)S(=O)(=O)c1ccc(Cl)cc1,180% (inactive),–
CC[C@H]1OC(=O)[C@H](C)[C@@H](O[C@H]2C[C@@](C)(OC)[C@@H](O)[C@H](C)O2)[C@H](C)[C@@H](O[C@@H]2O[C@H](C)C[C@H](N(C)C)[C@H]2O)[C@](C)(O)C[C@H](C)C(=NOCOCCOC)[C@H](C)[C@@H](O)[C@]1(C)O,36.7% (inactive),–
CC[C@H](C)n1cc(C)c2c(C(=O)NCc3c(C)cc(C)[nH]c3=O)cc(-c3ccc(N4CCNCC4)nc3)cc21,120% (inactive),–
O=C(O)Cc1cccc(OCCCN(Cc2cccc(C(F)(F)F)c2Cl)CC(c2ccccc2)c2ccccc2)c1,–,inactive
COc1cc2c(cc1OC)[C@@H]1Cc3ccc(OC)c(OC)c3CN1CC2,40.4% (inactive),–
Cc1nn(Cc2ccccc2Cl)c(C)c1CN(C)CC(O)COc1ccc(Cl)cc1 (configuration not stated),180% (inactive),–
CCN(CCO)CCCOc1ccc2c(Nc3cc(CC(=O)Nc4cccc(F)c4)[nH]n3)ncnc2c1,49.2% (inactive),–
CCNC(=O)c1noc(-c2cc(C(C)C)c(O)cc2O)c1-c1ccc(CN2CCOCC2)cc1,98.7% (inactive),–
CNC1CCC(N(Cc2cccc(-c3ccncc3)c2)C(=O)c2sc3ccccc3c2Cl)CC1 (configuration not stated),276% (inactive),–
COc1cc([C@@H]2c3cc4c(cc3[C@@H](O[C@@H]3O[C@@H]5CO[C@@H](C)O[C@@H]5[C@H](O)[C@@H]3O)[C@H]3COC(=O)[C@H]23)OCO4)cc(OC)c1O,–,inactive
CC1(C)C(N(O)C(=O)Nc2ccc(Cl)cc2)N(c2ccc(Cl)cc2)C(=O)N1CC(=O)NN=CC=Cc1ccc([N+](=O)[O-])o1 (configuration not stated),-27.5% (inactive),–
O=C1CCCC(=O)C1C(=O)c1ccc(C(F)(F)F)cc1[N+](=O)[O-],33.8% (inactive),–
Cc1cc(-c2ncc(CC(=O)Nc3ccc(-c4cnccn4)cn3)cc2C)ccn1,0% (inactive),–
OC1CCC(Nc2ncc3nc(Nc4c(F)cc(F)cc4F)n([C@@H]4CCOC4)c3n2)CC1 (some centres not stated),25.7% (inactive),–
COc1c(C)c2c(c(O)c1CC=C(C)CCC(=O)OCCN1CCOCC1)C(=O)OC2,110% (inactive),–
CC(=O)O[C@]1(C(C)=O)CC[C@H]2[C@@H]3C=C(Cl)C4=CC(=O)[C@@H]5C[C@H]5[C@]4(C)[C@@H]3CC[C@@]21C,0% (inactive),–
O=C(O)c1ccc(O)c2ncc(N3CCOCC3)cc12,2.18% (inactive),–

SMILES,"activity change, negative = inhibition",Potency
O=C1CN2Cc3c(ccc(Cl)c3Cl)N=C2N1,22.7% (inactive),–
CCc1cc(-c2n[nH]c(C)c2-c2ccc3c(c2)OCCO3)c(O)cc1O,–,inactive
COc1ccc2ccc(=O)oc2c1CC=C(C)C,184% (inactive),–
O=C(O)C1=CO[C@@H](O[C@@H]2O[C@H](CO)[C@H](O)[C@H](O)[C@H]2O)[C@@H]2C(CO)=CC[C@H]12,43.1% (inactive),–
COc1cc2c(cc1Cc1cccc(Cl)c1F)c(=O)c(C(=O)O)cn2[C@H](CO)C(C)C,61.5% (inactive),–
OC(c1cc(C(F)(F)F)nc2c(C(F)(F)F)cccc12)C1CCCCN1 (configuration not stated),179% (inactive),–
Cn1cnc(-c2cc3nccc(Oc4ccc(NC(=S)NC(=O)Cc5ccccc5)cc4F)c3s2)c1,-24% (inactive),–
Cc1ccc(C(=O)N(CCCN)[C@@H](c2nc3cc(Cl)ccc3c(=O)n2Cc2ccccc2)C(C)C)cc1,159% (inactive),–
O=S(=O)(NCCNCC=Cc1ccc(Br)cc1)c1cccc2cnccc12,185% (inactive),–
COc1cc2c(cc1OC)CC(=O)N(CCCN(C)C[C@H]1Cc3cc(OC)c(OC)cc31)CC2,133% (inactive),–
C[C@@]1(c2cc(-c3cncnc3)c(F)cc2F)CCSC(N)=N1,128% (inactive),–
Cc1ccc(C2=Nc3ccc(Cl)cc3OC2)cc1,2.39% (inactive),–
COC(=O)[C@H](c1ccccc1Cl)N1CCc2sccc2C1,141% (inactive),–
CCC(C)SSc1ncc[nH]1 (configuration not stated),2.2% (inactive),–
COc1ccc(-c2oc3c(CC=C(C)C)c(O)cc(O)c3c(=O)c2O)cc1,254% (inactive),–
CN1C(=O)C(Cc2c[nH]c3ccccc23)NC1=S (configuration not stated),-6.3% (inactive),–
O=c1[nH]c(=O)n([C@H]2C[C@@H](O)[C@@H](CO)O2)cc1I,0% (inactive),–
Oc1ccc(C=Cc2cc(O)cc(O)c2)cc1,17.5% (inactive),–
